For 40 sequences, binding signal results are on record in publication PMC5700166.

The target in one test is T1, GST-Co-NF-kB (Capsaspora owczarzaki, UniProt F1ARL5 200-546).
T1 sequence: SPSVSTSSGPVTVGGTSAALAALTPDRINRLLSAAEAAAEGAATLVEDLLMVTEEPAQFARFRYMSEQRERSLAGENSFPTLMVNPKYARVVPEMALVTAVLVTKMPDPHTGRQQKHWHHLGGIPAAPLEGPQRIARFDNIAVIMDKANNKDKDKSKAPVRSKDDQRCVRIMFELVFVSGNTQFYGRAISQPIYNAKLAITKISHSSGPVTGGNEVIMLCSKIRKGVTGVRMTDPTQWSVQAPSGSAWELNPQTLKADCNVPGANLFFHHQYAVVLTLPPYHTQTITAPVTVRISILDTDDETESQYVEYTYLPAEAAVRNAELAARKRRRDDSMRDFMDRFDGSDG
Put plainly: protein-binding microarray (PBM); PBM: ~300 nM protein, 6 mM HEPES pH 7.8, 80 mM KCl, 0.5 mM EDTA, 0.5 mM EGTA, 6% glycerol, 35 ng/ul poly-dIdC, 1% milk, 1 h, room temperature; Ap Aiptasia and Nv Nematostella (sea anemones) / Co Capsaspora / Aq Amphimedon (sponge) / Dm Drosophila / Hu human; RHD is the Rel homology domain; high values mean tight binding. As to conditions: dsDNA, one strand shown.
On to “CCGATTAACATCAAATGTGGGAATGATGTTAATCGGGTCTTGATTCGCTTGACGCTGCTG”, for which the binding signal came to 3.07 z-score. Same read-out and setting: the result for “CCGATTAACATCAAAGCATTCCCTGATGTTAATCGGGTCTTGATTCGCTTGACGCTGCTG” reads 2.52 z-score. In turn, “CCGATTAACATCAACATGGGAAATGATGTTAATCGGGTCTTGATTCGCTTGACGCTGCTG” came in with a binding signal of 1.82 z-score. For “CCGATTAACATCAGGGAAAGGTATGATGTTAATCGGGTCTTGATTCGCTTGACGCTGCTG”, the binding signal came to 2.67 z-score. On the same count and under the same terms, the result for “CCGATTAACATCACCGCTTCCCTTGATGTTAATCGGGTCTTGATTCGCTTGACGCTGCTG” reads 1.46 z-score; that for “CCGATTAACATCATGCCCGGGAATGATGTTAATCGGGTCTTGATTCGCTTGACGCTGCTG”, 3.51 z-score. Still for that read-out and setting: the result for “CCGATTAACATCATGGTGGGAAATGATGTTAATCGGGTCTTGATTCGCTTGACGCTGCTG” reads 2.94 z-score.

As for “CCGATTAACATCAAATCGGGAAATGATGTTAATCGGGTCTTGATTCGCTTGACGCTGCTG”, the binding signal stood at 2 z-score. The same measure, in the same setting: the value for “CCGATTAACATCACATGGGAAACTGATGTTAATCGGGTCTTGATTCGCTTGACGCTGCTG” was 2.48 z-score; that for “CCGATTAACATCACTCCCTAAAATGATGTTAATCGGGTCTTGATTCGCTTGACGCTGCTG” was 1.22 z-score; that for “CCGATTAACATCATTTCCCTTGATGATGTTAATCGGGTCTTGATTCGCTTGACGCTGCTG” was 1.95 z-score. Still for that read-out and setting: the result for “CCGATTAACATCAAACAGGGAAATGATGTTAATCGGGTCTTGATTCGCTTGACGCTGCTG” reads 2.47 z-score. Still for that read-out and setting: the result for “CCGATTAACATCACCCAGTTCCCTGATGTTAATCGGGTCTTGATTCGCTTGACGCTGCTG” reads 1.44 z-score; that for “CCGATTAACATCATGGGGACGACTGATGTTAATCGGGTCTTGATTCGCTTGACGCTGCTG”, 2.39 z-score. Sequence “CCGATTAACATCAAGCCCCCCCCTGATGTTAATCGGGTCTTGATTCGCTTGACGCTGCTG” displayed a binding signal of 4.89 z-score. The same measure, in the same setting: the value for “CCGATTAACATCACGGTGGGAAATGATGTTAATCGGGTCTTGATTCGCTTGACGCTGCTG” was 2.77 z-score. On the same count and under the same terms, the value for “CCGATTAACATCAGTACGGGAAATGATGTTAATCGGGTCTTGATTCGCTTGACGCTGCTG” was 2.65 z-score; that for “CCGATTAACATCAACATGGGAATTGATGTTAATCGGGTCTTGATTCGCTTGACGCTGCTG” was 1.5 z-score; that for “CCGATTAACATCATGGAGGGAGGTGATGTTAATCGGGTCTTGATTCGCTTGACGCTGCTG” was 1.14 z-score. “CCGATTAACATCATGGGAAGGTTTGATGTTAATCGGGTCTTGATTCGCTTGACGCTGCTG”: the binding signal came to 2.28 z-score. Still for that read-out and setting: the value for “CCGATTAACATCAGGGAAAGGAATGATGTTAATCGGGTCTTGATTCGCTTGACGCTGCTG” was 1.48 z-score. The same measure, in the same setting: the value for “CCGATTAACATCAGAGTTTCCCATGATGTTAATCGGGTCTTGATTCGCTTGACGCTGCTG” was 3.76 z-score. Still for that read-out and setting: the result for “CCGATTAACATCAGGGAATTAGATGATGTTAATCGGGTCTTGATTCGCTTGACGCTGCTG” reads 2.41 z-score; that for “CCGATTAACATCACATCTTTCCCTGATGTTAATCGGGTCTTGATTCGCTTGACGCTGCTG”, 3.84 z-score; that for “CCGATTAACATCAACTCGGGAAATGATGTTAATCGGGTCTTGATTCGCTTGACGCTGCTG”, 3.32 z-score. “CCGATTAACATCAACTTTCCCAGTGATGTTAATCGGGTCTTGATTCGCTTGACGCTGCTG” gave a binding signal of 3.84 z-score.

In a further test the target is T2, GST-Aq-NF-kB (Amphimedon queenslandica, UniProt A9Y5G7 2-389).
T2 sequence: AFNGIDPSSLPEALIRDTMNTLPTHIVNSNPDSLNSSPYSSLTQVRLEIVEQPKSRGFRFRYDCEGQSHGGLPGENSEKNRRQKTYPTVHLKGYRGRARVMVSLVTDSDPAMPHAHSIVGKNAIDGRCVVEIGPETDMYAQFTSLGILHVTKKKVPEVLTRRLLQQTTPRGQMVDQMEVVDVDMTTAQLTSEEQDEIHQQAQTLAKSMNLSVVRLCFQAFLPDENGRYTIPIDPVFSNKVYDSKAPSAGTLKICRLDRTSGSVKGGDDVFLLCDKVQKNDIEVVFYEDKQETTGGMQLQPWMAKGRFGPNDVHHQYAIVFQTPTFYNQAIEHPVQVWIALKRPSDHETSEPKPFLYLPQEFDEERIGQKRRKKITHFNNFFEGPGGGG
The description is as above. As to conditions: dsDNA, one strand shown.
In turn, “CCGATTAACATCATCAGGGAAAATGATGTTAATCGGGTCTTGATTCGCTTGACGCTGCTG” had a binding signal of 2.95 z-score.

In turn, “CCGATTAACATCAGGGACAAAAATGATGTTAATCGGGTCTTGATTCGCTTGACGCTGCTG” yielded a binding signal of 2.39 z-score. Still for that read-out and setting: the value for “CCGATTAACATCAGGTCGGGAAATGATGTTAATCGGGTCTTGATTCGCTTGACGCTGCTG” was 1.83 z-score; that for “CCGATTAACATCAATCGGGAAATTGATGTTAATCGGGTCTTGATTCGCTTGACGCTGCTG” was 2.1 z-score. The same measure, in the same setting: the result for “CCGATTAACATCAGGGAAAAGGATGATGTTAATCGGGTCTTGATTCGCTTGACGCTGCTG” reads 2.41 z-score; that for “CCGATTAACATCAATTCCCGTACTGATGTTAATCGGGTCTTGATTCGCTTGACGCTGCTG”, 2.81 z-score. In turn, “CCGATTAACATCAGATTTCTCCCTGATGTTAATCGGGTCTTGATTCGCTTGACGCTGCTG” had a binding signal of 3.18 z-score. Still for that read-out and setting: the value for “CCGATTAACATCAATTTACCCACTGATGTTAATCGGGTCTTGATTCGCTTGACGCTGCTG” was 1.45 z-score; that for “CCGATTAACATCAACTGGGAAAATGATGTTAATCGGGTCTTGATTCGCTTGACGCTGCTG” was 1.65 z-score; that for “CCGATTAACATCAAGCGTTTCCCTGATGTTAATCGGGTCTTGATTCGCTTGACGCTGCTG” was 2.82 z-score. Same read-out and setting: the value for “CCGATTAACATCACTTTCCCAAATGATGTTAATCGGGTCTTGATTCGCTTGACGCTGCTG” was 1.54 z-score.

With “CCGATTAACATCATCTGGGAAAATGATGTTAATCGGGTCTTGATTCGCTTGACGCTGCTG”, the binding signal is 1.45 z-score. Same read-out and setting: the value for “CCGATTAACATCAGGGACGGAAATGATGTTAATCGGGTCTTGATTCGCTTGACGCTGCTG” was 2.84 z-score. “CCGATTAACATCAGGGAAAAGAATGATGTTAATCGGGTCTTGATTCGCTTGACGCTGCTG” came in with a binding signal of 3.22 z-score. On the same count and under the same terms, the value for “CCGATTAACATCAAATGTGGGAATGATGTTAATCGGGTCTTGATTCGCTTGACGCTGCTG” was 2.21 z-score; that for “CCGATTAACATCAAAGCATTCCCTGATGTTAATCGGGTCTTGATTCGCTTGACGCTGCTG” was 3.35 z-score; that for “CCGATTAACATCAACATGGGAAATGATGTTAATCGGGTCTTGATTCGCTTGACGCTGCTG” was 1.66 z-score. Same read-out and setting: the value for “CCGATTAACATCAGGGAAAGGTATGATGTTAATCGGGTCTTGATTCGCTTGACGCTGCTG” was 3.59 z-score; that for “CCGATTAACATCACCGCTTCCCTTGATGTTAATCGGGTCTTGATTCGCTTGACGCTGCTG” was 2 z-score; that for “CCGATTAACATCATGCCCGGGAATGATGTTAATCGGGTCTTGATTCGCTTGACGCTGCTG” was 2.72 z-score. Still for that read-out and setting: the result for “CCGATTAACATCATGGTGGGAAATGATGTTAATCGGGTCTTGATTCGCTTGACGCTGCTG” reads 1.9 z-score. In the case of “CCGATTAACATCAAATCGGGAAATGATGTTAATCGGGTCTTGATTCGCTTGACGCTGCTG”, the binding signal came to 1.61 z-score. On the same count and under the same terms, the value for “CCGATTAACATCACATGGGAAACTGATGTTAATCGGGTCTTGATTCGCTTGACGCTGCTG” was 1.58 z-score; that for “CCGATTAACATCACTCCCTAAAATGATGTTAATCGGGTCTTGATTCGCTTGACGCTGCTG” was 3.48 z-score.

Regarding “CCGATTAACATCATTTCCCTTGATGATGTTAATCGGGTCTTGATTCGCTTGACGCTGCTG”, the binding signal turned out to be 3.49 z-score.

For “CCGATTAACATCAAACAGGGAAATGATGTTAATCGGGTCTTGATTCGCTTGACGCTGCTG”, the binding signal amounted to 3.23 z-score. Still for that read-out and setting: the result for “CCGATTAACATCACCCAGTTCCCTGATGTTAATCGGGTCTTGATTCGCTTGACGCTGCTG” reads 1.7 z-score; that for “CCGATTAACATCATGGGGACGACTGATGTTAATCGGGTCTTGATTCGCTTGACGCTGCTG”, 2.64 z-score. For “CCGATTAACATCAAGCCCCCCCCTGATGTTAATCGGGTCTTGATTCGCTTGACGCTGCTG”, the binding signal is 4.71 z-score.

In turn, “CCGATTAACATCACGGTGGGAAATGATGTTAATCGGGTCTTGATTCGCTTGACGCTGCTG” displayed a binding signal of 1.94 z-score. Still for that read-out and setting: the result for “CCGATTAACATCAGTACGGGAAATGATGTTAATCGGGTCTTGATTCGCTTGACGCTGCTG” reads 2.81 z-score; that for “CCGATTAACATCAACATGGGAATTGATGTTAATCGGGTCTTGATTCGCTTGACGCTGCTG”, 1.89 z-score. Same read-out and setting: the result for “CCGATTAACATCATGGAGGGAGGTGATGTTAATCGGGTCTTGATTCGCTTGACGCTGCTG” reads 1.34 z-score; that for “CCGATTAACATCATGGGAAGGTTTGATGTTAATCGGGTCTTGATTCGCTTGACGCTGCTG”, 1.66 z-score. Same read-out and setting: the result for “CCGATTAACATCAGGGAAAGGAATGATGTTAATCGGGTCTTGATTCGCTTGACGCTGCTG” reads 2.97 z-score; that for “CCGATTAACATCAGAGTTTCCCATGATGTTAATCGGGTCTTGATTCGCTTGACGCTGCTG”, 3.07 z-score.

As to “CCGATTAACATCAGGGAATTAGATGATGTTAATCGGGTCTTGATTCGCTTGACGCTGCTG”, the binding signal was found to be 3.43 z-score. Sequence “CCGATTAACATCACATCTTTCCCTGATGTTAATCGGGTCTTGATTCGCTTGACGCTGCTG” registered a binding signal of 4.25 z-score. On the same count and under the same terms, the result for “CCGATTAACATCAACTCGGGAAATGATGTTAATCGGGTCTTGATTCGCTTGACGCTGCTG” reads 1.73 z-score; that for “CCGATTAACATCAACTTTCCCAGTGATGTTAATCGGGTCTTGATTCGCTTGACGCTGCTG”, 3.06 z-score.
